Only some compounds are listed: those with a hit (about 3.4% of all), similar ones and a draw of the others.
GPR151 ag – activators of human GPR151. activation, % at 11.2 µM. Q8TDV0. 650,000 tested, 1% active. PathHunter beta-arrestin GPR151 cells, luminescence; in the data active = activation above about 4.9%;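 note: 0% = median of compound wells and 100% = cells with positive control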
TEAD-YAP inh – TEAD-YAP interaction inhibition | 640,000 tested, 1.4% active | HEK-TIYL cells, TEAD-Gal4/YAP UAS-luciferase luminescence | inhibition, % at 9.12 µM | AID 1259422; in the data active = inhibition above about 32%;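 note: 0% = median of test compound wells and 100% = reference inhibitor wells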
MITF primary – inhibitors of human MITF; O75030; AlphaScreen MITF homodimerization, bead proximity signal; inhibition, % at 2.6 µM; 650,000 tested, 0.91% active; in the data active = inhibition above about 50%;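 note: 0% = vehicle wells with protein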
FBW7 act – activators of human E3 ligase FBW7 | Q969H0 | AlphaScreen FBW7–phospho-cyclin E peptide binding, activator screen | normalized activity (activation), % at 26.1 µM | 650,000 tested, 0.13% active; in the data active = normalized activity above about 1.9%;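 note: purified mutant Fbw7 with reduced substrate affinity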
Target sequence (Q969H0 whole entry, looked up): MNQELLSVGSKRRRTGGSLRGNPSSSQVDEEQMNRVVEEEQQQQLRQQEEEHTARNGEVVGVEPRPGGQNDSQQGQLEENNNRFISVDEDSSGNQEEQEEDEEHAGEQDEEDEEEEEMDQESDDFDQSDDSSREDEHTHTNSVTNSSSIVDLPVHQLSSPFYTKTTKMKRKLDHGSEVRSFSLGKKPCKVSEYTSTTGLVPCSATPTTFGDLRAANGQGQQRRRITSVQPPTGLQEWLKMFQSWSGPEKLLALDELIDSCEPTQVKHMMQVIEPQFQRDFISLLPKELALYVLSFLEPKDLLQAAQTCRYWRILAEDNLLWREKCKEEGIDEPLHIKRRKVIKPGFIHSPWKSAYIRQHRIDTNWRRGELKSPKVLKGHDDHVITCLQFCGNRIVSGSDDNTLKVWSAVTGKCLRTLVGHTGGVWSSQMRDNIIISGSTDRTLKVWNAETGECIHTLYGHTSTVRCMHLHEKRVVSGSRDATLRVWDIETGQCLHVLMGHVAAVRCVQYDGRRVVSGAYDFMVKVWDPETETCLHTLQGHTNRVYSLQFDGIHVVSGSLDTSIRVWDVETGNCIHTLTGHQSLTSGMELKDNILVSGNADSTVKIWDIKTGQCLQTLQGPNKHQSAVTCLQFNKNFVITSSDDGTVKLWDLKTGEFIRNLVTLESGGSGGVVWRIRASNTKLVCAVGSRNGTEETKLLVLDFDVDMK
* marks the source's active call; other numbers are inactive results.

SMILES	GPR151 ag	TEAD-YAP inh	MITF primary	FBW7 act
Cc1nc2ccccc2n1CC(=O)N1CCc2ccccc21	0.9	10.2	1.8	-0.1
CCc1ccc(NC(=O)c2ccc(F)c(S(=O)(=O)NCc3ccc(C)cc3)c2)cc1	1.6	-3.8	-6.1	0.0
CCn1c(SCC(=O)Nc2ccc(C)c(Cl)c2)nc2c1c(=O)n(C)c(=O)n2C	1.4	3.3	10.3	1.9*
COc1ccc(Nc2nc(C(=O)N3CCc4ccccc43)cs2)cc1OC	-0.1	-6.6	-0.7	0.2
CN(C)c1ccc(/C=C/c2cc[n+](C)c3ccccc23)cc1	-2.4	91.7*	49.7	-0.5
COc1cccc(/C=N/Nc2ncc(C)c(=O)[nH]2)c1O	2.4	87.2*	85.9*	-0.1
Cc1ccc2nc(-c3ccccc3Br)cn2c1	-6.2	72.6*	-7.6	0.1
CCOc1ccc2c(c1)-c1c(ssc1=S)C(C)(C)N2C(=O)CSc1nc2ccc(OCC)cc2s1	1.0	12.4	27.1	-0.1
NC(=O)c1ccsc1NC(=O)/C=C/c1cccs1	-11.8	64.1*	3.1	-0.1
Cc1ccc(-n2ncc3c(SCC(=O)NC(C)C)ncnc32)c(C)c1	1.0	-0.1	1.7	-0.2
COC(=O)CCCN1C(=O)/C(=C\c2ccc3c(c2)OCO3)SC1=S	-0.9	59.2*	8.8	0.3
S=C(Nc1ccc(Cl)cc1)N(Cc1cccs1)C1CCCCC1	1.2	-2.7	-11.5	0.0
COc1cc(Nc2nc(Nc3ccc(N4CCOCC4)cc3)nc3c2ncn3C(C)C)cc(OC)c1OC	0.3	4.1	5.2	-0.1
Cc1cc(N2C(=O)c3ccc(C(=O)N4CCCCC4C)cc3C2=O)no1 (centres undefined)	2.0	6.1	11.2	0.2
Cc1nc2ncccn2c1-c1csc(Nc2cccc(Cl)c2C)n1	0.7	38.5*	3.3	0.2
Fc1ccc(-c2cnc3ccc(NCCc4ccccn4)nn23)cc1	0.0	68.0*	17.5	0.1
Cc1ccc(-c2n[nH]c3c2C(c2ccccc2F)N(c2ccccc2)C3=O)cc1 (centres undefined)	1.7	47.8*	3.8	-0.1
CCC(=O)Nc1ccc2nn(-c3ccccc3)nc2c1	-1.9	37.4*	-0.3	0.1
NC(=O)C(=O)N/N=C1\CCc2ccccc21	-0.1	-1.8	5.1	0.1
CCOC(=O)CS(=O)(=O)c1ccc(C(=O)N2CCN(c3cccc(C)c3)C(C)C2)cc1[N+](=O)[O-] (centres undefined)	-0.1	52.2*	-6.5	-0.2
Cc1cc2c(N3CCN(c4ccccc4)CC3)ncnc2s1	0.5	6.3	0.9	0.2
O=C(CSc1nc2ccccc2c2nc(-c3ccccc3)nn12)c1ccc(O)c(O)c1	1.5	43.9*	24.0	-0.5
Cc1ccccc1COc1ccc(/C=N/N=C2\NC(=O)C(CC(=O)O)S2)cc1 (centres undefined)	-0.9	1.2	3.6	-0.3
c1cn(Cc2ccc(Cn3ccnc3)cc2)cn1	0.9	5.3	-14.9	-0.3
CCOC(=O)c1cnc(Nc2nc3ccccc3o2)nc1C	-1.7	43.5*	-1.1	-0.5
SMILES	GPR151 ag	TEAD-YAP inh	MITF primary	FBW7 act
O=C(Cc1cccc(F)c1)NCc1nnc2n1CCN(Cc1cccc3cccnc13)CC2	-0.7	-12.4	11.4	-0.1
Clc1ccccc1CNc1ncnc2ccccc12	2.3	48.3*	8.5	0.0
OCCCNc1ccc2ncc(-c3ccccc3)n2n1	0.2	43.2*	9.3	-0.2
Cn1c(=O)[nH]c(=O)c2c1ncn2CC(=O)N/N=C/c1ccccc1O	-0.2	8.2	-6.6	0.0
O=C(N/N=C\c1cccc([N+](=O)[O-])c1O)c1cnccn1	1.3	-6.7	76.7*	-1.0
CS(=O)(=O)CC[C@@H](C(=O)NC1CCCCCC1)N1Cc2ccccc2C1=O	-1.3	-24.7	0.9	1.0
CC(C)n1c(O)c(N=NC(=O)Cc2csc(N3CCOCC3)n2)c2ccccc21	-1.4	82.3*	16.9	-0.3
CC(=O)Nc1ccc2c(c1)nc(CN1CCN(C(C)=O)CC1)n2C	-1.5	-5.3	-24.2	0.2
COc1cc(/C=N/NC(=S)Nc2cccc(C(=O)O)c2)ccc1O	-1.9	32.3*	-3.2	-0.1
CC1CCN(Cc2nnnn2CC(=O)NCc2scnc2-c2ccccc2)CC1	0.1	5.2	13.2	0.4
CC1=C(C(=O)NCCc2ccc(S(N)(=O)=O)cc2)C2(CCC(C)CC2)OC1=O (centres undefined)	-1.8	-7.2	18.8	2.0*
O=[N+]([O-])c1cccc(C2Nc3ccc4ccccc4c3C3C=CCC32)c1 (centres undefined)	0.3	40.2*	3.2	0.0
O=C(/C=C/c1ccco1)Nc1cccc2ccccc12	-0.6	-17.0	13.4	0.1
Nc1cccc(-c2cnc3c(Nc4ccc(Cl)cc4)nccn23)c1	-1.1	64.6*	7.1	0.2
O=c1c2cc(N3CCOCC3)ccc2nc(SCc2ccncc2)n1Cc1ccccc1	0.7	2.6	0.2	0.0
O=C(Nc1ccc(Oc2ccccc2)cc1)c1ccc(F)c(S(=O)(=O)NCc2ccccc2Cl)c1	1.0	40.9*	0.9	-0.1
COc1ccc2nc(NC(=O)CSc3nnc4nc(C)cc(C)n34)sc2c1	-0.9	13.3	7.5	1.0
Cc1nc2ccccn2c1-c1csc(Nc2ccc(Br)cc2Br)n1	-0.3	55.3*	1.6	0.4
CCc1c(C)nc2ncnn2c1N1CCC(C(=O)Nc2ccc(C)cc2)CC1	-0.7	11.8	8.7	-0.1
O=C(CN1C(=O)COc2ccccc21)Nc1ccc(C2CCCCC2)cc1	0.0	1.5	8.3	0.0
CCOc1cc(C(=O)NCc2ccncc2)cc(Br)c1OC	-1.7	-0.7	7.4	0.2
CCn1c(C)nc2cc(C(=O)NNC(=O)NC3CCCCC3)ccc21	0.1	0.5	8.7	-0.1
O=C(NC1CC1)c1ccc(-c2nc(NCCO)c3ncn(-c4ccsc4)c3n2)cc1	1.6	55.1*	-57.6	0.2
OCC1CCCCN1c1nc(-c2cccs2)nc2ccccc12 (centres undefined)	1.1	74.0*	-0.3	0.1
O=C(N/N=C\c1ccc(O)cc1O)c1cnccn1	-1.5	-6.0	79.1*	-0.7
COc1ccc(-c2cc3nccc(C4CCNCC4)n3n2)cc1	1.4	32.9*	9.7	0.6
CC1=NN(C(N)=S)C(=O)C1N=Nc1ccccc1C (centres undefined)	-5.0	-15.2	8.9	-0.6
COc1ccc2c(c1)C(C)=CC(C)(C)N2S(=O)(=O)c1ccc(Cl)cc1	0.6	48.0*	-1.9	-0.1

Bioassay records (PubChem BioAssay)
